Reference: PubChem BioAssay AID1159580 (chemical genetic matrix, 2015)
Where “and” joins values, the source holds several entries; their conditions need not be identical. Equal values may be shown once. The whole screen tested about 5,500 compounds, of which about 2,000 (36%) were called active. About 18% were inconclusive and are not listed. No stated cut-off is given here; in the data, active means normalized growth mostly below about 0.91 (no sharp cut-off); inconclusive means no clear call, values can overlap the other calls; inactive means mostly above about 0.92. The list shows a part of the results.

Assay: chemical genetic growth profiling, strain panel (AID 1159580);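 further: tested at 20 µM; growth read once vehicle control cultures reached saturation at 30 °C; 1 = growth at the plate median or of vehicle wells; lower values mean less growth of the strain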
Settings: growth OD

Measured: normalized growth

Nc1nc(N)c2nc(CNc3ccc(C(=O)NC(CCC(=O)O)C(=O)O)cc3)cnc2n1 (stereo unspecified)
inactive: S. cerevisiae deletion strains, locus YKL009W, strain mrt4, hits give low values 0.972 | S. cerevisiae deletion strains, locus YKL068W, hits give low values 0.981 | S. cerevisiae deletion strains, locus YKL085W, strain MDH1 (second series), hits give low values 0.986 | S. cerevisiae deletion strains, locus YKL085W, strain MDH1, hits give low values 0.986 | S. cerevisiae deletion strains, locus YKL160W, strain elf1, hits give low values 0.968 | S. cerevisiae deletion strains, locus YKL190W, strain CNB1, hits give low values 1.01 | S. cerevisiae deletion strains, locus YKR001C, strain vps1, hits give low values 0.989 | S. cerevisiae deletion strains, locus YKR026C, strain gcn3, hits give low values 0.997 | S. cerevisiae deletion strains, locus YKR091W, strain srl3, hits give low values 0.99 | S. cerevisiae deletion strains, locus YLL001W, strain dnm1, hits give low values 0.941 | S. cerevisiae deletion strains, locus YLL026W, hits give low values 0.996 | S. cerevisiae deletion strains, locus YLL041C, strain sdh2, hits give low values 0.971 | S. cerevisiae deletion strains, locus YLR027C, strain aat2, hits give low values 1 | S. cerevisiae deletion strains, locus YLR039C, strain RIC1, hits give low values 1.01 | S. cerevisiae deletion strains, locus YLR058C, strain SHM2, hits give low values 1 | S. cerevisiae deletion strains, locus YLR102C, strain apc9, hits give low values 0.972 | S. cerevisiae deletion strains, locus YLR221C, strain rsa3, hits give low values 1.06 | S. cerevisiae deletion strains, locus YLR258W, strain gsy2, hits give low values 0.974 | S. cerevisiae deletion strains, locus YLR262C, strain YPT6 (second series), hits give low values 1.03 | S. cerevisiae deletion strains, locus YLR262C, strain YPT6, hits give low values 0.952 | S. cerevisiae deletion strains, locus YLR268W, strain sec22, hits give low values 0.977 | S. cerevisiae deletion strains, locus YLR320W, strain mms22, hits give low values 1.05 | S. cerevisiae deletion strains, locus YLR330W, strain CHS5, hits give low values 1.01 | S. cerevisiae deletion strains, locus YLR342W, strain FKS1 (second series), hits give low values 1.07 | S. cerevisiae deletion strains, locus YLR342W, strain FKS1, hits give low values 1.01 | S. cerevisiae deletion strains, locus YLR357W, strain rsc2, hits give low values 0.963 | S. cerevisiae deletion strains, locus YLR370C, strain arc18, hits give low values 0.99 | S. cerevisiae deletion strains, locus YLR371W, strain rom2, hits give low values 0.973 | S. cerevisiae deletion strains, locus YLR384C, strain iki3, hits give low values 0.988 | S. cerevisiae deletion strains, locus YLR418C, strain cdc73, hits give low values 1.02 | S. cerevisiae deletion strains, locus YML016C, strain PPZ1, hits give low values 0.992 | S. cerevisiae deletion strains, locus YML032C, strain rad52, hits give low values 1.01 | S. cerevisiae deletion strains, locus YML120C, strain ndi1, hits give low values 0.979 | S. cerevisiae deletion strains, locus YML124C, strain tub3, hits give low values 0.988 | S. cerevisiae deletion strains, locus YMR058W, strain fet3, hits give low values 0.984 | S. cerevisiae deletion strains, locus YMR078C, strain ctf18, hits give low values 0.974 | S. cerevisiae deletion strains, locus YMR125W, strain sto1, hits give low values 0.967 | S. cerevisiae deletion strains, locus YMR129W, hits give low values 1 | S. cerevisiae deletion strains, locus YMR205C, strain PFK2, hits give low values 0.965 | S. cerevisiae deletion strains, locus YMR223W, strain ubp8, hits give low values 0.989 | S. cerevisiae deletion strains, locus YMR231W, strain pep5, hits give low values 1 | S. cerevisiae deletion strains, locus YMR263W, strain SAP30, hits give low values 0.99 and 1 | S. cerevisiae deletion strains, locus YMR307W, strain GAS1, hits give low values 1.16 | S. cerevisiae deletion strains, locus YNL067W, strain RPL9B, hits give low values 0.975 | S. cerevisiae deletion strains, locus YNL071W, strain lat1, hits give low values 0.998 | S. cerevisiae deletion strains, locus YNL128W, strain TEP1, hits give low values 1 | S. cerevisiae deletion strains, locus YNL153C, strain GIM3, hits give low values 1 | S. cerevisiae deletion strains, locus YNL175C, strain NOP13, hits give low values 0.989 | S. cerevisiae deletion strains, locus YNL197C, strain WHI3, hits give low values 0.956 | S. cerevisiae deletion strains, locus YNL209W, strain ssb2, hits give low values 0.987 | S. cerevisiae deletion strains, locus YNL224C, strain SQS1, hits give low values 0.981 | S. cerevisiae deletion strains, locus YNL233W, strain BNI4, hits give low values 1.01 | S. cerevisiae deletion strains, locus YNL248C, strain rpa49, hits give low values 1.02 | S. cerevisiae deletion strains, locus YNL250W, strain rad50, hits give low values 0.945 | S. cerevisiae deletion strains, locus YNL271C, strain bni1, hits give low values 0.984 | S. cerevisiae deletion strains, locus YNL298W, strain CLA4, hits give low values 0.995 | S. cerevisiae deletion strains, locus YNL307C, strain MCK1, hits give low values 0.977 | S. cerevisiae deletion strains, locus YNL322C, strain KRE1 (second series), hits give low values 0.976 | S. cerevisiae deletion strains, locus YNL322C, strain KRE1, hits give low values 0.998 and 1.01 | S. cerevisiae deletion strains, locus YNR049C, strain mso1, hits give low values 0.987 | S. cerevisiae deletion strains, locus YNR052C, strain pop2, hits give low values 0.991 | S. cerevisiae deletion strains, locus YOL006C, strain TOP1, hits give low values 0.981 | S. cerevisiae deletion strains, locus YOL012C, strain htz1 0.761 | S. cerevisiae deletion strains, locus YOL147C, strain pex11, hits give low values 0.998 | S. cerevisiae deletion strains, locus YOR001W, strain rrp6, hits give low values 1.01 | S. cerevisiae deletion strains, locus YOR061W, strain CKA2, hits give low values 0.99 | S. cerevisiae deletion strains, locus YOR069W, strain VPS5, hits give low values 0.992 | S. cerevisiae deletion strains, locus YOR070C, strain gyp1, hits give low values 0.997 | S. cerevisiae deletion strains, locus YOR080W, strain dia2, hits give low values 1.01 | S. cerevisiae deletion strains, locus YOR083W, strain WHI5 (second series), hits give low values 1 | S. cerevisiae deletion strains, locus YOR083W, strain WHI5, hits give low values 0.967 | S. cerevisiae deletion strains, locus YOR106W, strain vam3, hits give low values 0.94 | S. cerevisiae deletion strains, locus YOR136W, strain idh2, hits give low values 0.994 | S. cerevisiae deletion strains, locus YOR144C, strain elg1, hits give low values 1 | S. cerevisiae deletion strains, locus YOR184W, strain ser1, hits give low values 0.99 | S. cerevisiae deletion strains, locus YOR265W, strain rbl2, hits give low values 0.989 | S. cerevisiae deletion strains, locus YOR270C, strain vph1, hits give low values 1.05 | S. cerevisiae deletion strains, locus YOR290C, strain snf2, hits give low values 0.933 | S. cerevisiae deletion strains, locus YOR316C, strain cot1, hits give low values 0.986 | S. cerevisiae deletion strains, locus YPL051W, strain arl3, hits give low values 1 | S. cerevisiae deletion strains, locus YPL055C, strain LGE1, hits give low values 1.02 and 0.989 | S. cerevisiae deletion strains, locus YPL078C, strain atp4, hits give low values 0.955 | S. cerevisiae deletion strains, locus YPL106C, strain sse1, hits give low values 0.956 | S. cerevisiae deletion strains, locus YPL240C, strain hsp82, hits give low values 0.992 | S. cerevisiae deletion strains, locus YPL241C, strain CIN2, hits give low values 1.01 | S. cerevisiae deletion strains, locus YPR119W, strain clb2, hits give low values 0.987 | S. cerevisiae deletion strains, locus YPR141C, strain kar3, hits give low values 0.98 | S. cerevisiae deletion strains, locus YPR163C, strain tif3, hits give low values 1 | S. cerevisiae deletion strains, locus YPR167C, strain met16, hits give low values 0.989 | S. cerevisiae deletion strains, strain wtn01, hits give low values 0.965 | S. cerevisiae strains, strain wild type, hits give low values 1.01
